Assay outcomes: PubChem BioAssay, National Center for Advancing Translational Sciences (NCATS)
Most compounds without a hit are left out; they make up all but 21% or so of the library.
DT40 TDP1 no CPT = qHTS for Inhibitors of human tyrosyl-DNA phosphodiesterase 1 (TDP1): qHTS in cells in absence of CPT; DT40 Tdp1-/- hTDP1 cells, no CPT, ATP luminescence, 48 h; Potency, µM (top dose mostly 46.2 µM), without a hit: top-dose activity change, negative = growth inhibition, usual class: inhibitors; 420,000 compounds, 15% hits; AID 686978, 2013; further: potency means the concentration at half of the fitted maximal effect; nearly all actives have a fitted effect of over 55% in size
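Growth of hTDP1-complemented DT40 Tdp1-knockout cells is measured by ATP luminescence after at least 48 hr compound exposure at 37 °C, with DMSO substituting for the 20 nM CPT used in the parallel screen.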
RORg inh = blocks mouse ROR gamma transcriptional activity. P51450. Drosophila S2 Gal4-RORgamma UAS-luciferase reporter, 20 h. Potency, µM (top dose mostly 53.6 µM), for the others: at the highest dose activity change, negative = inhibition, usual class: inhibitors. 310,000 compounds, 5.4% hits; further: potency means the concentration at half of the fitted maximal effect; nearly all actives have a fitted effect of over 60% in size
Target sequence (P51450 whole entry, looked up, the tested form may be a part): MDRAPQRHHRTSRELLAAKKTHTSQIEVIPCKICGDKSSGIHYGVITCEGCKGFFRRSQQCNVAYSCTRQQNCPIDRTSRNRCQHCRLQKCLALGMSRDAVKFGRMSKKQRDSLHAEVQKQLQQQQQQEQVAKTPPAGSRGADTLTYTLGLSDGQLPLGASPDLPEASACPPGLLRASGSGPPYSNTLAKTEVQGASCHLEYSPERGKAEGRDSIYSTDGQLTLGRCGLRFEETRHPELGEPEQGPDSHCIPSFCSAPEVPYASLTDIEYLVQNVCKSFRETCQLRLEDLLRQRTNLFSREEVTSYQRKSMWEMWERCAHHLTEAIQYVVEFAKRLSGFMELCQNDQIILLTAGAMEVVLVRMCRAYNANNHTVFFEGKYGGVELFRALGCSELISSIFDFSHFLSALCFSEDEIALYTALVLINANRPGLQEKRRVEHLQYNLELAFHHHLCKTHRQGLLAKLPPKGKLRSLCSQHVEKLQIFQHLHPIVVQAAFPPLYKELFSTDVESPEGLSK
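ROR gamma transcriptional activity was tracked as Gal4-UAS luciferase output in stably transfected Drosophila Schneider cells, with compound added 1 hr before 700 uM copper sulfate induction and a 20 hr ambient-temperature incubation.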
IL-1B inflam inh = inhibitors of inflammasome signaling (IL-1 beta secretion); activity change, % at 57.5 µM; THP-1 LPS/ATP IL-1B secretion, AlphaLISA, 16 h; active compounds read low; 360,000 compounds, 4.7% hits; in the data active means activity change below about -50%; inconclusive means mostly about -30% to -49%
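Secreted IL-1B measured by AlphaLISA bead assay after 16 h compound exposure of THP-1 cells; compounds (final up to 57.5 uM) added 1 h before LPS (250 ng/mL) and ATP (1.25 mM) stimulation; lower signal means less secretion.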
DT40 TDP1 CPT = growth inhibition of DT40 Tdp1-/-;hTDP1 cells with camptothecin (screen for TDP1 inhibitors) | chicken DT40 Tdp1-/-;hTDP1 cells + 20 nM CPT, ATP luminescence, 48 h | Potency, µM (doses to about 46.2 µM), for inactives: at the highest dose activity change, negative = growth inhibition, hits mostly inhibitors | 420,000 compounds, 12% hits | AID 686979; further: potency means the concentration at half of the fitted maximal effect; nearly all actives have a fitted effect of over 55% in size
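Cell growth measured by CellTiter-Glo luminescence after a minimum 48 h, 37 C compound exposure with 20 nM CPT in Tdp1-knockout DT40 cells stably expressing hTDP1, seeded 400/well; qHTS titration format.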
Gal4-VP16 FLuc = counter-screen for ROR gamma inhibitors: Gal4-VP16 reporter; Drosophila S2 Gal4-VP16 UAS-luciferase, luminescence, 20 h; Potency, µM (series often up to 53.6 µM), for inactives: at the top dose activity, negative = inhibition, actives largely listed as inhibitors; 310,000 compounds, 3.5% hits; AID 2546;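 further: Gal4-VP16 expression switched on by copper sulfate through the metallothionein promoter; potency means the concentration at half of the fitted maximal effect; nearly all actives have a fitted effect of over 50% in size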
ELG1 repair inh = blocks ELG1-dependent DNA repair in HEK293T cells; HEK293T ELG1-luciferase reporter, luminescence, 16 h; DNA damage induced by 5-fluorouridine; Potency, µM (top dose mostly 46.1 µM), for inactives: at the top dose activity change, negative = inhibition, most hits filed as inhibitors; 330,000 compounds, 2.3% hits; further: potency means the concentration at half of the fitted maximal effect; nearly all actives have a fitted effect of over 55% in size
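Luminescence from the luciferase reporter, measured 30 min after ONE-Glo reagent at room temperature, was the read-out. Beforehand, 2,000 cells per well were exposed for 16 hr at 37 °C to 5-fluorouridine together with compound or vehicle.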
An asterisk follows results filed as active; ? = inconclusive; · = no result shown; [ ] = another dose, or the depositor's remark. Unless noted, the call rests on the fitted dose curve; in most records, active means well fitted curve in the direction sought with a large enough effect; inconclusive means small, poorly fitted or top-dose-only effect, or another doubt; inactive means no such curve, though single readings can be large; an effect the other way counts as inactive or inconclusive. On the % scale 0 is the no-effect control and ±100 the full control effect.

SMILES	DT40 TDP1 no CPT	RORg inh	IL-1B inflam inh	DT40 TDP1 CPT	Gal4-VP16 FLuc	ELG1 repair inh
COc1ccccc1OCCn1c(CO)nc2ccccc21	?	6%	-10	-27%	-1%	1%
COc1ccccc1-n1cc([C@@H]2C[C@H]3CN(c4ccccc4)C(=O)[C@]34CCCN24)cn1	3%	-2%	-78*	-7%	0%	2%
CCCc1ccc(C2Sc3ccccc3NC3=C2C(=O)c2ccccc23)cc1 (stereo unspecified)	15µM*	·	·	?	·	·
COc1ccc2c(c1)CCCC(Br)C2=O (stereo unspecified)	3.3µM*	·	-67*	5.2µM*	·	·
COc1cccc(NC(=O)/C=C/c2ccccc2[N+](=O)[O-])c1	?	27%[10 µM]	-9	?	6%	?
CC1CCC2C(=O)N(c3ccc(NC4CCN(Cc5ccccc5)CC4)c([N+](=O)[O-])c3)C(=O)C2C1 (stereo unspecified)	16µM*	11%	-13	?	3%	-5%
CC1CCCN(C(=O)C(=O)c2cn(CC(=O)N3CCCCCC3)c3ccccc23)C1 (stereo unspecified)	-26%	?	-25	?	-1%	-14%
O=C(Nc1ccccc1Cl)C1(c2ccccc2)CC1(Cl)Cl (stereo unspecified)	12µM*	14%	7	-18%	-16%	2%
Cc1cc(Oc2ccc(Br)cc2)nc(SCC(=O)c2ccccc2)n1	21µM*	14%	24	23µM*	-5%	-19%
COc1ccc(NC(=O)c2cc(-c3ccccc3)on2)cc1	-17%	-28%	-12	-6%	-8%	?
CC1=C(C(=O)Nc2ccccc2C)C(c2ccco2)n2ncnc2N1 (stereo unspecified)	-26%	·	·	-8%	·	·
CCOc1ccc(S(=O)(=O)NCCC(=O)NCCc2ccc(C(C)C)cc2)cc1	?	·	-11	?	·	?
Cc1ccc(NC(=O)CN2C(=O)COc3ccc(S(=O)(=O)N4CCCCCC4)cc32)cc1Cl	15µM*	·	·	21µM*	·	·
COc1ccc(C(=O)Nc2ccc(OCC(F)(F)C(F)F)c(C(F)(F)F)c2)cc1OC	11µM*	?	-23	11µM*	-11%	-24%
c1ccc(-c2noc(-c3ccc4ccccc4c3)n2)nc1	23µM*	2.5µM*	15	?	2.2µM*	?
CC1(C(=O)NS(=O)(=O)c2ccc3c(c2)CCO3)CCN1C(=O)c1ccccc1CCc1ccccc1 (stereo unspecified)	?	·	-15	?	·	·
CCC1=C(OC(=O)N(CC)CC)N2C(=O)OC(=NCCOC)[C@]2(C)[C@H]2C1=CC[C@H]1C(=O)NC(=O)[C@H]12	·	0%	·	·	-8%	·
Cc1nn(C(=O)c2ccccc2)c(C)c1S(=O)(=O)N1CCCCCC1	-24%	·	·	-13%	·	·
COc1cccc(C(C(=O)NC2CCCC2)N2CCN(c3ncccc3C#N)CC2)c1OC (stereo unspecified)	16µM*	·	-12	?	·	·
Cc1ccc(S(=O)(=O)N(C)C)cc1NC(=O)CSc1ncc(C(F)(F)F)cc1Cl	?	?	?	?	-13%	?
c1ccc(-c2noc(-c3ccncc3)n2)nc1	?	?	-5	?	?	0%
CC(C)Oc1cccc(C(=O)C2CCCN(Cc3cnn(C(C)C)c3)C2)c1 (stereo unspecified)	?	-23%	-2	?	-12%	14%
CCOc1cc(S(=O)(=O)N2CCN(C(=O)c3ccco3)CC2)ccc1F	?	·	-5	-9%	·	-11%
COC(=O)c1c(NC(=O)CCC(=O)O)sc(Cc2ccccc2)c1C	-1%	0%	21	-26%	3%	-3%
CCCC(=O)C1=C(O)C(C(=O)OC)C(C)(C)CC1=Nc1ccncc1 (stereo unspecified)	-12%	-18%	0	-26%	4%	1%
SMILES	DT40 TDP1 no CPT	RORg inh	IL-1B inflam inh	DT40 TDP1 CPT	Gal4-VP16 FLuc	ELG1 repair inh
Cn1c(=O)c2c(nc(NCc3ccccc3)n2Cc2ccc(F)cc2)n(C)c1=O	·	?	·	·	14µM*	?
COc1cc(C=O)ccc1OCc1ccncc1	-3%	-10%	0	7%	-14%	12%
COc1cc(O)c(C=NN2C(=O)CSC2=S)c(OC)c1	23µM*	·	34	21µM*	·	·
O=C(c1ccc(OC2CCN(Cc3ccccc3C(F)(F)F)CC2)cc1)N1CCCCC1	?	44%	-85*	?	?	?
C=CCc1ccc(OCCCCN2CC(C)CC(C)C2)c(OC)c1 (stereo unspecified)	21µM*	-39%	-17	16µM*	6%[10 µM]	1%
Cc1cccc(CNC(=O)C2CCN(c3nn4cc(-c5ccc(F)cc5)nc4s3)CC2)c1	-30%	·	·	-25%	·	·
CC(=O)OCC1OC(C#Cc2ccc(C(C)(C)C)cc2)C=CC1OC(C)=O (stereo unspecified)	·	-8%[10 µM]	·	·	-14%[10 µM]	·
O=C(Cc1cccc(NC(=O)C2CCN(C(=O)CCc3ccccc3)CC2)c1)Nc1cccc(C(=O)N2CCCC2)c1	16µM*	·	-1	?	·	?
Cc1ccc(N2CCN(C(=S)c3ccc(-c4cccc([N+](=O)[O-])c4)o3)CC2)cc1	-14%	0%	0	-5%	0%	-24%
Cc1ccc(S(=O)(=O)N(C)C)cc1NC(=O)C(C)OC(=O)CC1CC2CCC1C2 (stereo unspecified)	?	·	-12	?	·	·
COC(=O)CCCC1=CC2=C(c3ccccc3)C(=O)C(C)(OC(=O)C3CCCC3)C(=O)C2=CN1C1CCCC1 (stereo unspecified)	16µM*	10%	25	?	-2%	-26%
COc1ccc(-c2cc(C(=O)Nc3cccnc3)c3ccccc3n2)cc1OC	23µM*	7%	12	23µM*	-1%	?
Cc1noc(/C=C/N(C)C)c1S(=O)(=O)N1CCCC(C(=O)NC(C)c2ccccc2)C1 (stereo unspecified)	-17%	?	-9	-16%	?	4%
CN(C)C1CN(Cc2cn(Cc3ccc(C(F)(F)F)cc3)nn2)S(=O)(=O)C1 (stereo unspecified)	-20%	·	-2	3%	·	·
O=C(Nc1ncc(Cc2ccccc2Cl)s1)C1CCCO1 (stereo unspecified)	?	-70%	-13	-4%	?	?
COC(CNC(=O)c1ccc(N2CCc3ccccc32)c([N+](=O)[O-])c1)OC	?	?	-15	?	18µM*	?
O=C(O)c1ccc(/C=C/C(=O)c2ccc3c(c2)OCCCO3)cc1	23µM*	5µM*	-103*	?	10µM*	?
CC1(C(=O)NCc2ccc(Cl)cc2)CCN1C(=O)Cc1cccs1 (stereo unspecified)	?	·	-19	?	·	·
